In PubChem BioAssay (NCATS):
Records with an inconclusive call do not appear. Unmarked numbers belong to inactive results. Active and inactive are the calls of the source. Calls follow the shape of the dose curve; as a rule, active = well fitted cell-killing curve with a large enough effect; inconclusive = small, poorly fitted or top-dose-only effect, or effect the other way; inactive = no such curve, though single readings can be large or run the other way.

Legend:
[1] = Quantitative High-Throughput drug screen in 47 multiple myeloma cell lines against the NCATS MIPE library collection: KMS28PE_JCRB cell viability assay (AID 1918983); also: nearly all actives have a fitted effect of over 35% in size; also: potency is read from the fitted curve at half-maximal effect
Summary of the method: (§1)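 500 cells/well; MIPE 4.0 drugs pin-transferred; 48 h, 37C, 5% CO2. CellTiter-Glo, 5 min RT, luminescence. Controls: DMSO 100%, media 0%.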

[2] = Quantitative High-Throughput drug screen in 47 multiple myeloma cell lines against the NCATS MIPE library collection: OCIMY5_PLB cell viability assay (AID 1918988); also: potency is read from the fitted curve at half-maximal effect; nearly all actives have a fitted effect of over 65% in size
Summary of the method: as §1

[3] = Quantitative High-Throughput drug screen in 47 multiple myeloma cell lines against the NCATS MIPE library collection: OPM1_PLB cell viability assay (AID 1918989); also: nearly all actives have a fitted effect of over 40% in size; also: potency is read from the fitted curve at half-maximal effect
Summary of the method: as §1

[4] = Quantitative High-Throughput drug screen in 47 multiple myeloma cell lines against the NCATS MIPE library collection: XG6_PLB cell viability assay (AID 1919865); also: nearly all actives have a fitted effect of over 40% in size; also: potency is read from the fitted curve at half-maximal effect
Summary of the method: as §1

[5] = Quantitative High-Throughput drug screen in 47 multiple myeloma cell lines against the NCATS MIPE library collection: XG1_PLB cell viability assay (AID 1919866); also: nearly all actives have a fitted effect of over 35% in size; also: potency is read from the fitted curve at half-maximal effect
Summary of the method: as §1

[6] = Quantitative High-Throughput drug screen in 47 multiple myeloma cell lines against the NCATS MIPE library collection: PE2_PLB cell viability assay (AID 1919869); also: nearly all actives have a fitted effect of over 35% in size; also: potency is read from the fitted curve at half-maximal effect
Summary of the method: as §1

[7] = Quantitative High-Throughput drug screen in 47 multiple myeloma cell lines against the NCATS MIPE library collection: PCM6_Riken cell viability assay (AID 1919870); also: nearly all actives have a fitted effect of over 30% in size; also: potency is read from the fitted curve at half-maximal effect
Summary of the method: as §1

[8] = Quantitative High-Throughput drug screen in 47 multiple myeloma cell lines against the NCATS MIPE library collection: RPMI8226_ATCC cell viability assay (AID 1919871); also: potency is read from the fitted curve at half-maximal effect; nearly all actives have a fitted effect of over 30% in size
Summary of the method: as §1

[9] = Quantitative High-Throughput drug screen in 47 multiple myeloma cell lines against the NCATS MIPE library collection: OPM2_DSMZ cell viability assay (AID 1919872); also: nearly all actives have a fitted effect of over 30% in size; also: potency is read from the fitted curve at half-maximal effect
Summary of the method: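 Steps: seed 500 cells per well; pin-transfer MIPE 4.0 library; incubate 48 h at 37C, 5% CO2, humidified; add CellTiter-Glo, 5 min room temperature; read luminescence.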

[10] = Quantitative High-Throughput drug screen in 47 multiple myeloma cell lines against the NCATS MIPE library collection: KMS11_JCRBsus cell viability assay (AID 1919873); also: nearly all actives have a fitted effect of over 50% in size; also: potency is read from the fitted curve at half-maximal effect
Summary of the method: as §1

[11] = Quantitative High-Throughput drug screen in 47 multiple myeloma cell lines against the NCATS MIPE library collection: KMS28BM_JCRB cell viability assay (AID 1919874); also: nearly all actives have a fitted effect of over 35% in size; also: potency is read from the fitted curve at half-maximal effect
Summary of the method: as §1

[12] = Quantitative High-Throughput drug screen in 47 multiple myeloma cell lines against the NCATS MIPE library collection: U266_ATCC cell viability assay (AID 1919864); also: nearly all actives have a fitted effect of over 35% in size; also: potency is read from the fitted curve at half-maximal effect
Summary of the method: as §1

[13] = Quantitative High-Throughput drug screen in 47 multiple myeloma cell lines against the NCATS MIPE library collection: VP6_DJ cell viability assay (AID 1919867); also: nearly all actives have a fitted effect of over 40% in size; also: potency is read from the fitted curve at half-maximal effect
Summary of the method: as §1

[14] = Quantitative High-Throughput drug screen in 47 multiple myeloma cell lines against the NCATS MIPE library collection: KMS34_JCRB cell viability assay (AID 1918985); also: nearly all actives have a fitted effect of over 40% in size; also: potency is read from the fitted curve at half-maximal effect
Summary of the method: as §1

[15] = Quantitative High-Throughput drug screen in 47 multiple myeloma cell lines against the NCATS MIPE library collection: SKMM1_PLB cell viability assay (AID 1919863); conditions: SKMM1 myeloma viability, CellTiter-Glo ATP, 48 h; viability: hits give low values
Summary of the method: as §1

[16] = Quantitative High-Throughput drug screen in 47 multiple myeloma cell lines against the NCATS MIPE library collection: L363_DSMZ cell viability assay (AID 1918984); also: nearly all actives have a fitted effect of over 40% in size
Summary of the method: as §1

[17] = Quantitative High-Throughput drug screen in 47 multiple myeloma cell lines against the NCATS MIPE library collection: OCIMY7_PLB cell viability assay (AID 1918987); conditions: OCI-MY7 myeloma viability, CellTiter-Glo ATP, 48 h; viability (% of DMSO): at 45.8 µM (top of the series); also: potency is read from the fitted curve at half-maximal effect; nearly all actives have a fitted effect of over 65% in size
Summary of the method: as §1

[18] = Quantitative High-Throughput drug screen in 47 multiple myeloma cell lines against the NCATS MIPE library collection: UTMC2_PLB cell viability assay (AID 1919868); conditions: CellTiter-Glo ATP luminescence, 48 h; viability (% of DMSO control): at 45.8 µM (top of the series); also: potency is read from the fitted curve at half-maximal effect; nearly all actives have a fitted effect of over 55% in size
Summary of the method: as §1

SMILES: O=C(O)c1cc(O)c2c(c1)C(=O)c1cccc(O)c1C2=O
- Potency [1]: 30.3 µM (active)
- Potency [2]: 48.1 µM (active)
- Potency [3]: inactive
- Potency [4]: inactive
- Potency [5]: inactive
- Potency [6]: inactive
- Potency [7]: inactive
- Potency [8]: 42.9 µM (active)
- Potency [9]: inactive
- Potency [10]: inactive
- Potency [11]: inactive

SMILES: CC(C)(C)C(=O)Oc1ccc2c(c1)nc(NC(=O)c1cccc([N+](=O)[O-])c1)n2CCCO
- Potency [2]: 18.7 µM (active)
- Potency [3]: inactive
- Potency [4]: inactive
- Potency [5]: inactive
- Potency [6]: inactive
- Potency [7]: inactive
- Potency [8]: 18.7 µM (active)
- Potency [9]: inactive
- Potency [10]: inactive
- Potency [11]: inactive

SMILES: O=C1Nc2ccc(Cl)cc2C(C#CC2CC2)(C(F)(F)F)O1 (stereo not drawn)
- Potency [2]: 16.6 µM (active)
- Potency [3]: 20.9 µM (active)
- Potency [12]: 23.5 µM (active)
- Potency [5]: 16.6 µM (active)
- Potency [13]: 16.6 µM (active)
- Potency [6]: 23.5 µM (active)
- Potency [10]: 20.9 µM (active)
- Potency [11]: 20.9 µM (active)

SMILES: O=C(O)c1ccc(-c2cc3cccnc3c(-c3ccc4nonc4c3)n2)cc1
- Potency [14]: 14.8 µM (active)
- Potency [3]: 20.9 µM (active)
- Potency [15]: 20.9 µM (active)
- Potency [12]: 20.9 µM (active)
- Potency [4]: 20.9 µM (active)
- Potency [5]: 20.9 µM (active)
- Potency [13]: 20.9 µM (active)
- Potency [10]: 26.4 µM (active)
- Potency [11]: 26.4 µM (active)

SMILES: CC(C)(C)Cn1c(N)nc2ccc(-c3[nH]c(C(C)(C)C)nc3-c3ccc(F)cc3)nc21
- Potency [1]: 23.5 µM (active)
- Potency [16]: inactive
- Potency [2]: 16.6 µM (active)
- Potency [3]: 20.9 µM (active)
- Potency [4]: 14.8 µM (active)
- Potency [13]: 16.6 µM (active)
- Potency [6]: 20.9 µM (active)
- Potency [10]: inactive

SMILES: CCS(=O)(=O)N1CC(CC#N)(n2cc(-c3ncnc4[nH]ccc34)cn2)C1
- Potency [16]: inactive
- Potency [14]: 6.62 µM (active)
- Potency [17]: 8.33 µM (active)
- Potency [2]: 7.43 µM (active)
- Potency [3]: 20.9 µM (active)
- Potency [12]: 23.5 µM (active)
- Potency [4]: 2.09 µM (active)
- Potency [5]: 0.332 µM (active)
- Potency [7]: 5.9 µM (active)
- Potency [11]: 23.5 µM (active)

SMILES: Cc1ccc(/C=N/NC(=O)c2ccccc2Oc2ccccc2)o1
- Potency [16]: inactive
- Potency [17]: 16.6 µM (active)
- Potency [2]: 16.6 µM (active)
- Potency [5]: 11.8 µM (active)
- Potency [13]: inactive
- Potency [9]: 20.9 µM (active)
- Potency [10]: 9.35 µM (active)

SMILES: O=C(Nc1ccccc1Br)N[C@@H]1CCN(c2ccc(C(F)(F)F)cn2)C1
- Potency [16]: inactive
- Potency [14]: inactive
- Potency [4]: 23.5 µM (active)
- Potency [13]: 18.7 µM (active)
- Potency [6]: 18.7 µM (active)
- Potency [9]: inactive
- Potency [11]: 20.9 µM (active)

SMILES: NC(=O)c1ccc2nc(-c3ccc(Oc4ccc(Cl)cc4)cc3)[nH]c2c1
- Potency [1]: inactive
- Potency [3]: 6.62 µM (active)
- Potency [12]: inactive
- Potency [13]: 6.62 µM (active)
- Potency [10]: 11.8 µM (active)

SMILES: O=c1c(O)c(-c2ccc(O)cc2)oc2cc(O)cc(O)c12
- Potency [14]: inactive
- Potency [17]: 14.8 µM (active)
- Potency [2]: 26.4 µM (active)
- Potency [4]: 14.8 µM (active)
- Potency [5]: 16.6 µM (active)
- Potency [13]: 16.6 µM (active)
- Potency [7]: 18.7 µM (active)
- Potency [11]: 4.69 µM (active)

SMILES: C=CCc1ccc(O)c(-c2ccc(O)c(CC=C)c2)c1
- Potency [2]: 18.7 µM (active)
- Potency [12]: 16.6 µM (active)
- Potency [4]: 14.8 µM (active)
- Potency [5]: 18.7 µM (active)
- Potency [13]: 20.9 µM (active)
- Potency [6]: 18.7 µM (active)
- Potency [7]: 20.9 µM (active)
- Potency [11]: 23.5 µM (active)

SMILES: CC(C)n1nc(-c2ccc3oc(N)nc3c2)c2c(N)ncnc21
- Potency [1]: 0.0023 µM (active)
- Potency [17]: 2.64 µM (active)
- Potency [2]: 4.69 µM (active)
- Potency [3]: 0.001 µM (active)
- Potency [15]: 0.0074 µM (active)
- Potency [13]: 0.001 µM (active)
- Potency [7]: 0.0662 µM (active)

SMILES: N[C@H](CSC(c1ccccc1)(c1ccccc1)c1ccccc1)C(=O)O
- Potency [14]: 9.35 µM (active)
- Potency [17]: 7.43 µM (active)
- Potency [2]: 9.35 µM (active)
- Potency [3]: 5.9 µM (active)
- Potency [15]: 10.5 µM (active)
- Potency [12]: inactive
- Potency [4]: 6.62 µM (active)
- Potency [13]: 10.5 µM (active)
- Potency [18]: 9.35 µM (active)
- Potency [9]: 20.9 µM (active)
- Potency [10]: 4.18 µM (active)

SMILES: CC(C)[C@H](CO)Nc1nc(Nc2ccc(C(=O)O)c(Cl)c2)c2ncn(C(C)C)c2n1
- Potency [1]: 37.2 µM (active)
- Potency [17]: 16.6 µM (active)
- Potency [3]: 10.5 µM (active)
- Potency [6]: 23.5 µM (active)
